PMC6602471
Over roughly 1,300 sequences, “log fluorescence intensity” has its median near 8.3; the highest 2% begin near 12. This excerpt belongs to a sample that is enriched for the highest values.

These sequences were tested against T1, ETS1 (Homo sapiens, UniProt P14921 1-441) (assay: custom PBM; custom protein-binding microarray; buffer, salt, pH and temperature not stated; high values mean tight binding). Conditions: dsDNA, one strand shown.
T1 sequence: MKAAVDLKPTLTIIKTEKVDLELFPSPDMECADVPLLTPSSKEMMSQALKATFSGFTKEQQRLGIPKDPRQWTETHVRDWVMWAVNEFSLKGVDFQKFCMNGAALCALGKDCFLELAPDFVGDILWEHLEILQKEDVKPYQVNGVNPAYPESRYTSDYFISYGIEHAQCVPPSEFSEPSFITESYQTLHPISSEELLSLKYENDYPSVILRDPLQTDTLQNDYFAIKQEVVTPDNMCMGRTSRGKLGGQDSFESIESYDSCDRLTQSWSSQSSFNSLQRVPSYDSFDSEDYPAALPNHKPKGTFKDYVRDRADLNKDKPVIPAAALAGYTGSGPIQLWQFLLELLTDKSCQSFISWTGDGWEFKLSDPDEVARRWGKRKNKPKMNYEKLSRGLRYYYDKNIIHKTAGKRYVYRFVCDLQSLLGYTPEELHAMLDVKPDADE

Sequence	binding signal
TCCGGCTACCAGCTCCACCCACTTCAGGCCTTATAGGTCTTGATTCGCTTGACGCTGCTG	8.46 log fluorescence intensity
CGGCAGTGTCGTAAACGTCGGATATCCGGTTCTTCTGTCTTGATTCGCTTGACGCTGCTG	11.7 log fluorescence intensity
GTGTATAGGGTCCCATCCAACACACGTGTTAAAATGGTCTTGATTCGCTTGACGCTGCTG	8.3 log fluorescence intensity
GGAAAAAGGCCCAGGTTAACACCGGAAGTGGGCTTAGTCTTGATTCGCTTGACGCTGCTG	12 log fluorescence intensity
GGAAAAAGGCCCAGGGTAACACCGGAACTGGGCTTAGTCTTGATTCGCTTGACGCTGCTG	9.07 log fluorescence intensity
GATTAATTTCCGCCCTTATTCGCACGTGCCATAACAGTCTTGATTCGCTTGACGCTGCTG	13.9 log fluorescence intensity
GGAAAAAGGCCCAGGGAAACACCGGAAGTGGGCTTAGTCTTGATTCGCTTGACGCTGCTG	12.3 log fluorescence intensity
CTGAAGTGTCGTAAACGTCGGATATCCGGTTCTTCTGTCTTGATTCGCTTGACGCTGCTG	11.8 log fluorescence intensity
GCTGCTGCGGTGCATACCCCACCGGATGTGACCCGGGTCTTGATTCGCTTGACGCTGCTG	10.2 log fluorescence intensity
CGGAAGTGTCGTAAACGTCTGATATCCGGTTCTTCTGTCTTGATTCGCTTGACGCTGCTG	11.8 log fluorescence intensity
CGGAAGTGTCGTAAACGTCGGATATCCGGTTCTGCTGTCTTGATTCGCTTGACGCTGCTG	11.8 log fluorescence intensity
TACTGACTTATATATGGGAATGCACATGAATAGACCGTCTTGATTCGCTTGACGCTGCTG	8.32 log fluorescence intensity
CGGAAGTGTCGTAAACGTCGGATATCCGGTTCTTCTGTCTTGATTCGCTTGACGCTGCTG	11.9 log fluorescence intensity
GCTGCTGCGGTGCATACCCCACCGGATGTGACCCTGGTCTTGATTCGCTTGACGCTGCTG	10.1 log fluorescence intensity
AATTAATTTCTGCCCTTATTCGCACGTGCCATAACAGTCTTGATTCGCTTGACGCTGCTG	8.33 log fluorescence intensity
TAAAGGGAAGACGGTTGTGGTAGTTGCGGGTATTAAGTCTTGATTCGCTTGACGCTGCTG	8.38 log fluorescence intensity
GATTAATTCCTGCCCTTATTCGCACGTGCCATAACAGTCTTGATTCGCTTGACGCTGCTG	10.3 log fluorescence intensity
TCCGGCTACCAGCTCCACCCACTTCCGGCCTTGTAGGTCTTGATTCGCTTGACGCTGCTG	13.1 log fluorescence intensity
GGAAAAAGGCCCAGGGTAACACGGGAAGTGGGCTTAGTCTTGATTCGCTTGACGCTGCTG	8.49 log fluorescence intensity
TAAACGGAAGACGGTTGTGGTAGTTCCGGGTATTAAGTCTTGATTCGCTTGACGCTGCTG	10.1 log fluorescence intensity
TCCGGCTACCACCTCCACCCACTTCAGGCCTTGTAGGTCTTGATTCGCTTGACGCTGCTG	8.32 log fluorescence intensity
TGTCGGGTAAGGGAATATAGATCACGTGAATGAAAAGTCTTGATTCGCTTGACGCTGCTG	8.36 log fluorescence intensity
GGCAAAAGGCCCAGGGTAACACCGGAAGTGGGCTTAGTCTTGATTCGCTTGACGCTGCTG	11.7 log fluorescence intensity

Sequence	binding signal
GGAAAAAGCCCCAGGGTAACACCGGAAGTGGGCTTAGTCTTGATTCGCTTGACGCTGCTG	12.1 log fluorescence intensity
GGAAAAAGGCCCAGGGTAACACCGGAAGTGGGCTTTGTCTTGATTCGCTTGACGCTGCTG	12.1 log fluorescence intensity
GGAAAAAGGCACAGGGTAACACCGGAAGTGGGCTTAGTCTTGATTCGCTTGACGCTGCTG	12.1 log fluorescence intensity
CGGAAGTGTCGTAAACGTCGGATATCCGGTACTTCTGTCTTGATTCGCTTGACGCTGCTG	11.8 log fluorescence intensity
TAAAGGGAAGACGGTTGTGGTAGTTCCGGGTATTACGTCTTGATTCGCTTGACGCTGCTG	8.47 log fluorescence intensity
TAAAGGGAAGACGCTTGTGGTAGTTCCGGGTATTAAGTCTTGATTCGCTTGACGCTGCTG	8.41 log fluorescence intensity
CGGAAGTGTCGTAAGCGTCGGATATCCGGTTCTTCTGTCTTGATTCGCTTGACGCTGCTG	11.7 log fluorescence intensity
GATTAATTTCTGCCCTTATTCGAACGTGCCATAACAGTCTTGATTCGCTTGACGCTGCTG	8.42 log fluorescence intensity
CGGAAGTGTCGTAAACGTCGGATATCCCGTTCTTCTGTCTTGATTCGCTTGACGCTGCTG	8.7 log fluorescence intensity
GCTGCTGCGGTGCATACCTCACCGGATGTGACCCCGGTCTTGATTCGCTTGACGCTGCTG	9.97 log fluorescence intensity
GCTGCTGCGGTGCATACCCCACCGGATGTGACCCCAGTCTTGATTCGCTTGACGCTGCTG	10.1 log fluorescence intensity
CGGAAGTGTCGTAAACGTCGGTTATCCGGTTCTTCTGTCTTGATTCGCTTGACGCTGCTG	9.21 log fluorescence intensity
CGGAAGTGTCGTAAACGTCGGATTTCCGGTTCTTCTGTCTTGATTCGCTTGACGCTGCTG	12.5 log fluorescence intensity
GGAAATAGGCCCAGGGTAACACCGGAAGTGGGCTTAGTCTTGATTCGCTTGACGCTGCTG	12 log fluorescence intensity
GGAAAAAGGCCCAGGGTAACACCGGAAGTGGGCATAGTCTTGATTCGCTTGACGCTGCTG	12 log fluorescence intensity
GGAAAAAGGCCCAGGGTAACACCGGAAGTGGGCTTCGTCTTGATTCGCTTGACGCTGCTG	12.1 log fluorescence intensity
GCAAAAAGGCCCAGGGTAACACCGGAAGTGGGCTTAGTCTTGATTCGCTTGACGCTGCTG	11.9 log fluorescence intensity
AGGAAGTGTCGTAAACGTCGGATATCCGGTTCTTCTGTCTTGATTCGCTTGACGCTGCTG	12 log fluorescence intensity
GGAAAAAGGCCCAAGGTAACACCGGAAGTGGGCTTAGTCTTGATTCGCTTGACGCTGCTG	12.1 log fluorescence intensity
GAGCATAGGACTTCTTCCCTGAAGCAATTGATAACCGTCTTGATTCGCTTGACGCTGCTG	8.32 log fluorescence intensity
CAGCATCGGACTTCTTCCCTGAAGCAATTGATAACCGTCTTGATTCGCTTGACGCTGCTG	8.4 log fluorescence intensity
GGAAAAAGGCCGAGGGTAACACCGGAAGTGGGCTTAGTCTTGATTCGCTTGACGCTGCTG	12 log fluorescence intensity
GGAAAAAGGCCCAGGGTAACACCGGAAGTGGGCTAAGTCTTGATTCGCTTGACGCTGCTG	12.1 log fluorescence intensity
